From PubChem BioAssay
NPSR antag: antagonists of human neuropeptide S receptor cAMP signaling; AID 1461; Potency, µM (top dose mostly 38.3 µM), hits mostly inhibitors; 220,000 tested, 1% active; CHO-NPSR cells, cAMP TR-FRET, antagonist mode; note: nearly all actives have a fitted effect of over 50% in size
Target sequence (Q6W5P4 whole entry, looked up): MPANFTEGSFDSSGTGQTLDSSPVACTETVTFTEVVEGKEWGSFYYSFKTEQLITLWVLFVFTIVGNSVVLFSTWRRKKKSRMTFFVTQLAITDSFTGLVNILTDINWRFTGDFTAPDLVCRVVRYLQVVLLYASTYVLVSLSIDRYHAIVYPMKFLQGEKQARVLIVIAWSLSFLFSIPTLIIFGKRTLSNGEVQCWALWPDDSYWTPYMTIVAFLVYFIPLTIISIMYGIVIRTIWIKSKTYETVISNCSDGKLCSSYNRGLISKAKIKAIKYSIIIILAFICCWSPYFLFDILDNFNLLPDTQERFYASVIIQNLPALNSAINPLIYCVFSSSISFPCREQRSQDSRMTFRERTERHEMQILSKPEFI
JMJD2E inh: inhibitors of human JMJD2E histone demethylase. B2RXH2. 230,000 tested, 1.6% active. Potency, µM (series often up to 57.1 µM), most hits filed as inhibitors. AID 2147. JMJD2E catalytic domain, FDH-coupled NADH fluorescence (FDH is formaldehyde dehydrogenase); note: nearly all actives have a fitted effect of over 50% in size
PNC assembly inh: perinucleolar compartment assembly inhibition | activity change (PNC), negative = inhibition, % at 10 µM | PC3M PTB-GFP, PNC prevalence imaging, 16 h; active compounds read low | 140,000 tested, 3.1% active | AID 2417;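 active = readout at or below -70, meaning at least 70% loss of cells showing the perinucleolar compartment, a nuclear body marking cancer cells; inconclusive = readout between -30 and a set limit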
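Compounds are pinned in duplicate onto adhered PC3M cells stably expressing GFP-tagged PTB and incubated 16 h at 37 C. Cells are then fixed, nuclei stained with Hoechst, and PNC-positive cells counted.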
Tau fluor cs: counter-screen for tau fibril formation inhibitors | tau K18 P301L Alexa594 fluorescence, heparin fibrillization | Potency, µM (titrated, usually from 57.7 µM) | 280,000 tested, 0.93% active | AID 1463; note: nearly all actives have a fitted effect of over 55% in size
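Human K18 P301L tau (15 uM unlabeled plus 0.24 uM Alexa 594-labeled, final) in 100 mM sodium acetate pH 7 was mixed with compound and 20 uM heparin and incubated 6 hr at 37 C.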
Tau fibril ThT: inhibitors of human tau fibril formation, thioflavin T binding; P10636; recombinant tau K18 P301L, heparin-induced fibrillization, ThT fluorescence; Potency, µM (top dose mostly 57.4 µM), actives largely listed as inhibitors; 270,000 tested, 2.1% active; AID 1460; note: nearly all actives have a fitted effect of over 55% in size
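Fibril formation assay: tau K18 P301L at 15 uM with trace Alexa 594 label, heparin inducer 20 uM, pH 7 sodium acetate buffer, 37 C for 6 hr; endpoint ThT signal.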
Tau fibril FP: blocks human tau fibril formation measured by polarization. P10636. K18 P301L tau heparin fibrillization, Alexa594 FP, 6 h. Potency, µM (doses to about 57.7 µM), usual class: inhibitors. 280,000 tested, 0.39% active; note: nearly all actives have a fitted effect of over 55% in size
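Heparin (20 uM) drove fibril formation of recombinant tau K18 P301L, 15 uM unlabeled with 0.24 uM Alexa 594 label, for 6 hr at 37 C in 100 mM sodium acetate pH 7. Fluorescence polarization (555/632 nm) read 1 hr after 30 uM ThT.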
A number is an active result; – = inactive; ? = inconclusive; · = not tested or not shown; [ ] = remark or other dose. Compounds with a hit are over-represented: about 5.1% of the library has one in this group of screens. Unless noted, calls come from the whole dose curve; as a rule, active = well fitted curve in the direction sought with a large enough effect; inconclusive = small, poorly fitted or top-dose-only effect, or another doubt; inactive = no such curve, though single readings can be large; an effect the other way counts as inactive or inconclusive.

SMILES	NPSR antag	JMJD2E inh	PNC assembly inh	Tau fluor cs	Tau fibril ThT	Tau fibril FP
Cc1nc2cc(-c3ccsc3-n3c(C)ccc3C)[nH]n2c(=O)c1Cl	–	?	–	?	14µM	?
Cc1c(C(=O)N(C)C)sc2c1c(=O)n(-c1ccc(Cl)c(Cl)c1)c(=O)n2CC(=O)Nc1cccc(C(F)(F)F)c1	·	·	·	–	–	?
Cc1c(NC(=S)N/N=C/c2cc([N+](=O)[O-])ccc2O)c(=O)n(-c2ccccc2)n1C	–	8.9µM	·	–	32µM	–
CSc1nnc(C)c(/C=C/Nc2ccc(C)cc2)n1	–	–	–	–	5.01µM	–
CCOc1ccc2[nH]c3c(NCCc4ccc(OC)c(OC)c4)ncnc3c2c1	–	?	·	22.4µM[quencher]	·	?
Fc1cccc(Nc2ncnc3c2cnn3-c2ccccc2)c1	–	?	·	?	?	25µM
CC(/C=N/Nc1nnc2c(n1)[nH]c1ccccc12)=C\c1ccco1	–	–	–	?	6.3µM	–
O=C(/C=C/c1ccc(N2CCCCC2)c([N+](=O)[O-])c1)c1ccc(O)cc1	–	–	·	16µM[quencher]	11µM	?
CCn1c2ccccc2c2cc(N=C3SC(CC(=O)Nc4ccccc4OC)C(=O)N3CCOC)ccc21 (centres undefined)	–	–	-98	?	–	?
C=CCn1c(O)c(CN2CCCCC2)c(C)c(C#N)c1=O	–	?	·	–	25µM	?
Cc1nc2ccccn2c1C(=O)/C=C/c1ccc(F)cc1	–	–	-95	–	–	–
CCN(CC)CCNC(=O)c1nn(C)c2c1CS(=O)(=O)c1ccccc1-2	·	·	·	–	–	–
CCC(C(=O)NCc1ccccc1Cl)n1c(=O)c2cccn2c2ccccc21 (centres undefined)	·	·	·	–	–	–
NS(=O)(=O)c1ccc(CNC(=O)c2cc(-c3ccccc3)nc3ccccc23)cc1	–	?	·	–	–	–
CCCCC[n+]1ccn(C2=C([O-])c3ccccc3C(=O)/C2=N\S(=O)(=O)c2ccc(Cl)cc2)c1	–	–	·	–	?	–
N#CC1=C(SCC(=O)c2ccccc2)NC2=C(C(=O)CCC2)C1c1ccco1 (centres undefined)	–	?	-89	–	13µM	32µM
CC1=C(C(=O)Nc2ccccc2)C(c2ccc(Br)cc2)n2nc(CCCO)nc2N1 (centres undefined)	·	·	·	–	–	–
Cc1ccc(NC(=O)CSc2nnc(-c3cc4occc4n3C)n2-c2ccccc2C)c(C)c1	·	·	·	–	–	–
Cc1cc(N2CCN(C)CC2)nc2ccc(NC(=O)Nc3ccc(Cl)cc3)cc12	·	·	·	10µM[quencher]	13µM	–
O=C(Nc1cccc(C(F)(F)F)c1)N1CC2CCCN2c2ccccc21 (centres undefined)	·	·	·	–	–	–
CSc1c(CC(=O)Nc2ccccc2Cl)n(Cc2ccccc2)c2ccccc12	?	?	–	–	–	–
COc1ccc2[nH]c(=O)c(CNc3ccc(C)cc3C)cc2c1	–	?	·	–	?	–
Cc1ccc(NS(=O)(=O)c2ccc(Cl)c(C(=O)Nc3ccccc3-c3nc4ccccc4[nH]3)c2)cc1C	–	?	–	?	?	14µM
COc1ccccc1/C=C/C(=O)OCCN1CCOCC1	–	?	-87.2	–	–	–
CCOC(=O)c1c(C)oc2ncnc(N3CCN(c4ccccc4)CC3)c12	·	·	·	–	–	–
SMILES	NPSR antag	JMJD2E inh	PNC assembly inh	Tau fluor cs	Tau fibril ThT	Tau fibril FP
Cc1c(C(=O)N(Cc2ccc(Cl)cc2)CC2CCCO2)oc2ccc(F)cc12 (centres undefined)	·	·	·	–	–	–
O=C(CC(c1ccccc1)c1ccccc1O)N1CCCC1 (centres undefined)	–	–	-88	–	–	–
c1ccc2sc(Cc3nnc4n3CCCCC4)nc2c1	–	–	-82.5	–	–	–
CCCCCOP(=O)(OCCCCC)C1(NS(=O)(=O)c2ccccc2)C=CC(=O)c2ccccc21 (centres undefined)	10µM	–	–	–	–	–
O=C(Nc1nc(=S)ss1)c1ccc(Cl)cc1Cl	–	–	–	–	31.6µM	?
N#CCC1c2ccccc2CCN1C(=O)Nc1ccc(Cl)cc1 (centres undefined)	–	–	-81	–	–	–
O=C(CCNS(=O)(=O)c1ccc2c(c1)CCN2C(=O)C1CC1)Nc1ccc(Cl)cc1	·	·	·	–	–	?
CCOC(=O)c1ccc(NC(=O)Cn2cc(C(=O)C3CC3)c3ccccc32)cc1	·	·	·	–	–	?
